The record followed here is ChEMBL document CHEMBL2218924, “A broad activity screen in support of a chemogenomic map for kinase signalling research and drug discovery” (Biochem J, 2013).

Structures are written as SMILES.

Experiment [1] concerns the target T1, Dual specificity mitogen-activated protein kinase kinase 6 (Homo sapiens) (UniProt P52564).
T1 sequence (whole entry): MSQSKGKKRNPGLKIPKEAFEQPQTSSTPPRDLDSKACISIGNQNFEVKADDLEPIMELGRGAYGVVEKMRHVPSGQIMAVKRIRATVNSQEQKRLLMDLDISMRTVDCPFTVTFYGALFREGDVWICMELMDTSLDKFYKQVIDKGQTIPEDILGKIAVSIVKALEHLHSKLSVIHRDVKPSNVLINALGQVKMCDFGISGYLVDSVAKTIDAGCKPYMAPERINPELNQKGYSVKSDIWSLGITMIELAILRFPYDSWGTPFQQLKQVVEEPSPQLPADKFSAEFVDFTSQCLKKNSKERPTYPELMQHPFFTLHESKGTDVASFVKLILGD
To be noted: at 1 µM.

The target in experiment [2] is T1, Dual specificity mitogen-activated protein kinase kinase 6 (Homo sapiens). To be noted: at 10 µM.
The target in experiment [3] is T2, Dual specificity mitogen-activated protein kinase kinase 7 (Homo sapiens) (UniProt O14733).
T2 sequence (whole entry): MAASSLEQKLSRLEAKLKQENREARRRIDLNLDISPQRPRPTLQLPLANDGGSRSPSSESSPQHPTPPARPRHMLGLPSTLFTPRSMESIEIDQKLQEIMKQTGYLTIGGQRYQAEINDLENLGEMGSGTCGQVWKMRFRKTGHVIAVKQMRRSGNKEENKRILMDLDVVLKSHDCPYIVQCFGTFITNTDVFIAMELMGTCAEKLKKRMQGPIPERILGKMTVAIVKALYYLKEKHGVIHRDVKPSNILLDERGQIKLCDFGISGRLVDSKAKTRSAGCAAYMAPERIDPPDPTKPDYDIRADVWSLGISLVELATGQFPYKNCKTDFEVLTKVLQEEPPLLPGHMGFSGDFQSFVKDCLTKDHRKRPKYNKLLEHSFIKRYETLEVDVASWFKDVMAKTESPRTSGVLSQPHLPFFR
To be noted: at 1 µM.

The target in experiment [4] is T2, Dual specificity mitogen-activated protein kinase kinase 7 (Homo sapiens). To be noted: at 10 µM.
The target of experiment [5] is Myosin light chain kinase, smooth muscle (Homo sapiens) (UniProt Q15746). To be noted: at 10 µM.
Experiment [6] deals with Mitogen-activated protein kinase kinase kinase 9 (Homo sapiens) (UniProt P80192). To be noted: at 1 µM.
Experiment [7] has the same target. To be noted: at 10 µM.
The target of experiment [8] is Serine/threonine-protein kinase MRCK beta (Homo sapiens) (UniProt Q9Y5S2). To be noted: at 10 µM.
Experiment [9] deals with Ribosomal protein S6 kinase alpha-4 (Homo sapiens) (UniProt O75676). To be noted: at 1 µM.
For experiment [10] the target is unchanged. To be noted: at 10 µM.
Experiment [11] addresses SRSF protein kinase 3 (Homo sapiens) (UniProt Q9UPE1). To be noted: at 10 µM.
The target of experiment [12] is Myosin light chain kinase, smooth muscle (Homo sapiens) (UniProt Q15746). To be noted: at 1 µM.
For experiment [13], the target named is Serine/threonine-protein kinase MRCK beta (Homo sapiens) (UniProt Q9Y5S2). To be noted: at 1 µM.
Experiment [14] concerns the target SRSF protein kinase 3 (Homo sapiens) (UniProt Q9UPE1). To be noted: at 1 µM.
The target of experiment [15] is T3, Serine/threonine-protein kinase 4 (Homo sapiens) (UniProt Q13043).
T3 sequence (whole entry): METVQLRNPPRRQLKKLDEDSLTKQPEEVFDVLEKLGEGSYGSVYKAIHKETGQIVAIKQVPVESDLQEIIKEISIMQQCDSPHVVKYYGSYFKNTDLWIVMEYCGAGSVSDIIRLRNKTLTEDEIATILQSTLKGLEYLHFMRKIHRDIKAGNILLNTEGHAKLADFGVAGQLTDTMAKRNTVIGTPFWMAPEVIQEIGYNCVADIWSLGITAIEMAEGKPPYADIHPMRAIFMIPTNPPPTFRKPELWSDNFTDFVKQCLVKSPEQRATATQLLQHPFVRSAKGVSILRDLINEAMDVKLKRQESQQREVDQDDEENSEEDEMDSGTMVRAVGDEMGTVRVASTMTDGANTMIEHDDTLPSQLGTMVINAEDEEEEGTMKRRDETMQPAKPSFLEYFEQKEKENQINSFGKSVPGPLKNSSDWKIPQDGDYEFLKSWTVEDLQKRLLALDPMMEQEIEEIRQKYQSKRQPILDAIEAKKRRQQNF
To be noted: at 1 µM.

Experiment [16] has as its target T3, Serine/threonine-protein kinase 4 (Homo sapiens). To be noted: at 10 µM.
The target of experiment [17] is Ribosomal protein S6 kinase alpha-5 (Homo sapiens) (UniProt O75582). To be noted: at 1 µM.
Experiment [18] has as its target Serine/threonine-protein kinase MRCK alpha (Homo sapiens) (UniProt Q5VT25). To be noted: at 1 µM.
For experiment [19] the target is unchanged. To be noted: at 10 µM.
Experiment [20] concerns the target Ribosomal protein S6 kinase alpha-5 (Homo sapiens) (UniProt O75582). To be noted: at 10 µM.

Chain of Serine/threonine-protein kinase MRCK beta (Homo sapiens) (Q9Y5S2 whole entry): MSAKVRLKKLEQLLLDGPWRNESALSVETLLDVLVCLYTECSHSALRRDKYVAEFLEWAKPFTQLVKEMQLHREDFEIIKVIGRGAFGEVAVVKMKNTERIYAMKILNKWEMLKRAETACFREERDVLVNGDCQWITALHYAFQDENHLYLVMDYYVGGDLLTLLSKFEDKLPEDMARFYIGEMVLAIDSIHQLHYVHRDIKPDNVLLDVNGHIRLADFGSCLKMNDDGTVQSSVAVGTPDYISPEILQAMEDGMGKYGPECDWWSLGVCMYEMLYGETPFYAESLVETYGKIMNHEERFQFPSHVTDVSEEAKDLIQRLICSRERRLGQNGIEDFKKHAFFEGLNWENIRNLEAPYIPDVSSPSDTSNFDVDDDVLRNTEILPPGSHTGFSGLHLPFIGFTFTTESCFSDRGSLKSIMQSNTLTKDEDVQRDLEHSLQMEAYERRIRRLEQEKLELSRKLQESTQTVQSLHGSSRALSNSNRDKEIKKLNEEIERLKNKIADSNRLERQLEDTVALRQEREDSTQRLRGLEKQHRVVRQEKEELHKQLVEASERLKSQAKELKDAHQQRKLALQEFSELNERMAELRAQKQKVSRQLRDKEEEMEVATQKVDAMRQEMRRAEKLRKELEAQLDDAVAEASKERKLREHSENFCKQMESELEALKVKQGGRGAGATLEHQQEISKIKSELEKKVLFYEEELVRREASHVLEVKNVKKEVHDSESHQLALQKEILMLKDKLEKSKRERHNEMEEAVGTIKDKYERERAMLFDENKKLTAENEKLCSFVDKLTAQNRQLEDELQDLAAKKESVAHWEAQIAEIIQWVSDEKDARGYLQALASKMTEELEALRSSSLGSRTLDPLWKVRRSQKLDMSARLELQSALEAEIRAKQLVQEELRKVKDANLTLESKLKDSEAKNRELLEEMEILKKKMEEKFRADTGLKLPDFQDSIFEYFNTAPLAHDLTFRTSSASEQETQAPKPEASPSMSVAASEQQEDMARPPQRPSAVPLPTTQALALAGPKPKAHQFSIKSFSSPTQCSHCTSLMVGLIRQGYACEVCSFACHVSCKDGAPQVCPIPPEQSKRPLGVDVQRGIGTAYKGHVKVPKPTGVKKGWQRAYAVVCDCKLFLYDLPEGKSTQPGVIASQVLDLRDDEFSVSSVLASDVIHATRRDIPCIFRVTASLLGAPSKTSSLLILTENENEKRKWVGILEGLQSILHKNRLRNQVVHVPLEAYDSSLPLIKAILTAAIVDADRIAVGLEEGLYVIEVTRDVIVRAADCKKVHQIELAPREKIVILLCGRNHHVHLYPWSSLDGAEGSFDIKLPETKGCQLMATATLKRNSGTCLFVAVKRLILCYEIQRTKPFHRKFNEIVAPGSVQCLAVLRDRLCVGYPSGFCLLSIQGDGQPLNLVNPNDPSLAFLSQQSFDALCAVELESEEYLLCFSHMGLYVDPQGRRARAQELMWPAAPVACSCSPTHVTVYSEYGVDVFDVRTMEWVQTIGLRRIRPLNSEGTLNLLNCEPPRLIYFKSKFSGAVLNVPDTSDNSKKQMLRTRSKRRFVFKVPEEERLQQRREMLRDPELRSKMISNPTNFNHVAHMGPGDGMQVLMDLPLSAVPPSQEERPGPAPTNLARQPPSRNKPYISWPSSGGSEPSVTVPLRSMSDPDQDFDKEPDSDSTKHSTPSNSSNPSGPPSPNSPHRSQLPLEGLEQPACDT
Chain of Ribosomal protein S6 kinase alpha-5 (Homo sapiens) (O75582 whole entry, looked up): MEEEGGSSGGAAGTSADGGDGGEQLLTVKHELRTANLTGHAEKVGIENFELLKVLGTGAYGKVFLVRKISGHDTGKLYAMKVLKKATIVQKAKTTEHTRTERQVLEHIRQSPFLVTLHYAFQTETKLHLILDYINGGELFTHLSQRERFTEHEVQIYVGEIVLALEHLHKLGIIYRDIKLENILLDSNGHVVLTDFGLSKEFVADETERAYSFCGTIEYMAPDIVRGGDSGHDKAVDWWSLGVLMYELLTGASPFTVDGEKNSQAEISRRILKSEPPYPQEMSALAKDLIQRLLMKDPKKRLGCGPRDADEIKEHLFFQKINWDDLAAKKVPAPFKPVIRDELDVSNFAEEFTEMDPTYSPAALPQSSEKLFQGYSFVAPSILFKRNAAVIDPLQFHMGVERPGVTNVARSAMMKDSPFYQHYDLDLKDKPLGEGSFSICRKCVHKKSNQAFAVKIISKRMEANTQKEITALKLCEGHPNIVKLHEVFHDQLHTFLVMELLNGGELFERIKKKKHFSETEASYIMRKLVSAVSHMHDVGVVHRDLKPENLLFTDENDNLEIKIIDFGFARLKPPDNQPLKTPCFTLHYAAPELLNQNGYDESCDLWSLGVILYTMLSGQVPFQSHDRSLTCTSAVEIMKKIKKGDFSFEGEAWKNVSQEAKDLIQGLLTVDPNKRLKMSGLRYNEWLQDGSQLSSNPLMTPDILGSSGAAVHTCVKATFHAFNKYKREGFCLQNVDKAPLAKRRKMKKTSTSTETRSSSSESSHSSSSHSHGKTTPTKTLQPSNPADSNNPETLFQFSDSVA
Chain of Serine/threonine-protein kinase MRCK alpha (Homo sapiens) (Q5VT25 whole entry): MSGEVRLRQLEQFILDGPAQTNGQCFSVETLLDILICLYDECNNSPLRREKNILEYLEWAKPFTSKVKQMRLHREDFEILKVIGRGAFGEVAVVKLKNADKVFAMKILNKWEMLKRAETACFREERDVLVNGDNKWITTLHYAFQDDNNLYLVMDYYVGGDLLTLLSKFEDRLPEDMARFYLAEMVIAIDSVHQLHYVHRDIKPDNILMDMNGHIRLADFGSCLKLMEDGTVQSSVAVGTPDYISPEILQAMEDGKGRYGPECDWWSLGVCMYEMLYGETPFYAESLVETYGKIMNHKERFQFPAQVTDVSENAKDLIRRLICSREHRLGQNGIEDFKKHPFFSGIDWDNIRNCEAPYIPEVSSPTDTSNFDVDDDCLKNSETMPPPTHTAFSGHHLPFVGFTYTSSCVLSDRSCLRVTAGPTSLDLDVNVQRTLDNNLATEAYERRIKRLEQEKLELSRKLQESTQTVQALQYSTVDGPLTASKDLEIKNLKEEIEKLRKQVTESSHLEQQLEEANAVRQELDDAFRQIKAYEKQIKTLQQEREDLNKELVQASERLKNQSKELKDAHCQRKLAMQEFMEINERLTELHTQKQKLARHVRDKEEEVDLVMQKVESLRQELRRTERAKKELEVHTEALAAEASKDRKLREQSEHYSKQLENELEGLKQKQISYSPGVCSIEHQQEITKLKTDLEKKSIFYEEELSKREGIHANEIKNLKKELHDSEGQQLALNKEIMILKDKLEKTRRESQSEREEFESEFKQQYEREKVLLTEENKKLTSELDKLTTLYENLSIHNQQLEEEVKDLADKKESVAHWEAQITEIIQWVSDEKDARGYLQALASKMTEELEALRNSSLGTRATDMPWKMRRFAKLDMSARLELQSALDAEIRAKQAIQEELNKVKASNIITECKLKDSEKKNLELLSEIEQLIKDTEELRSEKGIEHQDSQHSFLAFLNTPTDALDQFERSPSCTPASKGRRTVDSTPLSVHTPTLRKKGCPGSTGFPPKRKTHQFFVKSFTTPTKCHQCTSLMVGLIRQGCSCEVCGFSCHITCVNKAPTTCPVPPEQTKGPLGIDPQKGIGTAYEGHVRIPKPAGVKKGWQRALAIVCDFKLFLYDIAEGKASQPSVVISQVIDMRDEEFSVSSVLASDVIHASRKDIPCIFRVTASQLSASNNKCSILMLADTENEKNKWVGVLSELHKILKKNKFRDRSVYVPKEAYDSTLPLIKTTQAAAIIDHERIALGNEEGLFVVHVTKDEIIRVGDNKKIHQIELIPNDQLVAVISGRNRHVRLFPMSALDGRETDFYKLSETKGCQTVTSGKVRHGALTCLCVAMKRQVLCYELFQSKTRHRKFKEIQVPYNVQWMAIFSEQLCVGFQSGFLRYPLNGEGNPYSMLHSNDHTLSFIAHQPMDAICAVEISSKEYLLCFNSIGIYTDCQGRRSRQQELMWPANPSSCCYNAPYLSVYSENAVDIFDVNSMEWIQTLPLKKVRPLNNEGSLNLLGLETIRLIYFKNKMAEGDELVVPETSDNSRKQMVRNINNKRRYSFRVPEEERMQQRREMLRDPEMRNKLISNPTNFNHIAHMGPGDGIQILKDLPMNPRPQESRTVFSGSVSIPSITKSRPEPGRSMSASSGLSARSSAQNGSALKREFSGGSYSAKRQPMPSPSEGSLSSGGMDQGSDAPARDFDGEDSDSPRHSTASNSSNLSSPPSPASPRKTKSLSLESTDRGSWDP
Chain of Ribosomal protein S6 kinase alpha-4 (Homo sapiens) (O75676 whole entry, looked up): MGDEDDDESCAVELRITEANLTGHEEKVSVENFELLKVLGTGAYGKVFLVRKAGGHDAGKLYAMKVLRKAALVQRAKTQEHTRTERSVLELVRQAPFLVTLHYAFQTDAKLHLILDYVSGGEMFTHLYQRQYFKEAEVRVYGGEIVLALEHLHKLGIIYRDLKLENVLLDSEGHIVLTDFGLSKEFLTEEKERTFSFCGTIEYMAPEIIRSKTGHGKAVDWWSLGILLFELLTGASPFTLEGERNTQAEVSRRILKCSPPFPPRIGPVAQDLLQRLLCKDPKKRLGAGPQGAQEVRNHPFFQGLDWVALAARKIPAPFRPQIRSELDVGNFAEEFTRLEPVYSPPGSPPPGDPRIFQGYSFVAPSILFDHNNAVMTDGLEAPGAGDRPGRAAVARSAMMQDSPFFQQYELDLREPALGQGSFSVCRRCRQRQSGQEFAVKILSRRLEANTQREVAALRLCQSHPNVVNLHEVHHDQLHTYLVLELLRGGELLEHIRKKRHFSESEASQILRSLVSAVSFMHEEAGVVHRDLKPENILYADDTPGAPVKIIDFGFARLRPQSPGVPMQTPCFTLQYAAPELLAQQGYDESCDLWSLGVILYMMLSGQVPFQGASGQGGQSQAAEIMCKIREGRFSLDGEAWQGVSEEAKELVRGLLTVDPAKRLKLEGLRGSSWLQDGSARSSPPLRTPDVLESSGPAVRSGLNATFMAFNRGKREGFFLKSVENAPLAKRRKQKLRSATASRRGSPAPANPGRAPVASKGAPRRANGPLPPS

As to `CSc1nc(-c2ccc(F)cc2)c(-c2ccnc(NC(C)c3ccccc3)c2)[nH]1` (stereo not drawn), the residual activity in [1] is 70%; in experiment [2] it was -2%; in [3], 99%; in experiment [4], 48%; in experiment [5], 68%; in experiment [6], 99%. The residual activity in [7] was 85%; in experiment [8], 89%; in [9], 100%; in [10], 84%; in [11], 86%.
On to `O=C1Cc2c([nH]c3ccc(Br)cc23)-c2ccccc2N1`, for which the residual activity in experiment [1] came out at 100%; in experiment [2], 77%; in experiment [3], 95%; in experiment [4], 62%; in [12] it was 89%; in experiment [5], 58%. Besides, the residual activity was found to be 22% in experiment [6]; 4% in experiment [7]; 72% in experiment [13]; 52% in [8]; 82% in [9]; 63% in experiment [10]. The residual activity in experiment [14] was found to be 98%; in [11], 87%; in experiment [15] it was 44%; in experiment [16], 35%.
Take `Fc1ccc(-c2nc3n(c2-c2ccncc2)CCS3)cc1`: the residual activity stood at 61% in [1]; 9% in experiment [2]; 82% in [3]; 83% in experiment [4]; 99% in [13]; 98% in experiment [8]. In addition, the residual activity in experiment [9] was found to be 95%; in experiment [10], 85%.
Consider `O=C(Nc1nc2ccccc2n1CCN1CCOCC1)c1cccc([N+](=O)[O-])c1`, for which the residual activity is 73% in [1]; 137% in experiment [2]; 75% in experiment [3]; 87% in [4]; 78% in [12]; 83% in [5]. Moreover, the residual activity in experiment [6] came to 77%; in [7] it was 75%; in experiment [13], 88%; in experiment [8], 83%; in experiment [17], 124%; in [15], 88%. In addition, in experiment [16], the residual activity stood at 77%.
As for `NC(=O)Nc1sc(-c2ccc(F)cc2)cc1C(N)=O`, the residual activity in experiment [1] was determined as 97%; in experiment [2], 41%; in experiment [3] it was 96%; in experiment [4], 44%; in experiment [12], 92%; in experiment [5], 31%. Moreover, the residual activity in experiment [6] amounted to 9%; in experiment [7] it was 1%; in [13], 80%; in experiment [8], 50%; in [9], 85%; in experiment [10], 46%. Moreover, the residual activity in [14] came to 96%; in experiment [11] it was 67%; in experiment [15], 28%; in [16] it was 10%.
For the compound `Nc1ncnc2c1c(-c1ccc(Oc3ccccc3)cc1)cn2C1CCCC1`, the residual activity in experiment [1] worked out at 85%; in experiment [2], 89%; in experiment [3], 95%; in experiment [4] it was 79%; in experiment [12] it was 63%; in [5] it was 45%. Also, the residual activity in experiment [18] was 107%; in experiment [19], 118%; in [13] it was 90%; in experiment [8], 69%; in experiment [17], 126%; in experiment [20], 67%. The residual activity in experiment [9] was 83%; in experiment [10] it was 59%; in [14], 106%; in experiment [11], 96%; in experiment [15] it was 76%; in experiment [16], 48%.
For the compound `COc1cc2nccc(Oc3ccc(NC(=S)NC(=O)c4ccccc4C)cc3)c2cc1OC`, the residual activity was found to be 65% in experiment [1]; 71% in experiment [2]; 93% in [3]; 87% in experiment [4]; 67% in [12]; 80% in [5]. Besides, the residual activity in [6] was 63%; in [7], 41%; in experiment [19], 124%; in experiment [13] it was 84%; in [8], 67%; in experiment [17], 137%. The residual activity in experiment [20] was 102%; in [9], 87%; in experiment [10] it was 93%; in [15], 81%; in experiment [16], 86%.
In the case of `N#Cc1c(NC(=O)c2cccc3ccccc23)sc2c1CCCC2`, the residual activity in experiment [1] was found to be 93%; in experiment [2], 85%; in [3] it was 88%; in experiment [4], 82%; in [5], 83%; in experiment [6], 96%. The results for the residual activity in experiment [7], in [13] and in experiment [10] were 95%, 100% and 99%, respectively.
Regarding `CC(C)(C)c1nc2c3ccc(F)cc3c3c(=O)[nH]ccc3c2[nH]1`, the residual activity in experiment [1] came out at 39%; in experiment [2], 41%; in experiment [3] it was 69%; in experiment [4], 35%; in [12], 2%; in [5], 4%. Also, the residual activity came to 9% in experiment [6]; 21% in [7]; 36% in [9]; 44% in experiment [10]; 79% in experiment [14]; 8% in [15]. Further, the residual activity in experiment [16] was determined as 10%.
As to `O=C(c1ccccc1)c1ccc(N2CCOCC2)cc1O`, the residual activity in [1] was found to be 85%; in experiment [2], 79%; in [3] it was 98%; in [4], 85%; in experiment [12] it was 88%; in experiment [5], 87%. For the same compound, the residual activity in [18] amounted to 100%; in experiment [19] it was 100%; in experiment [13], 91%; in experiment [8] it was 82%; in experiment [20], 86%; in experiment [9], 88%. The residual activity amounted to 100% in [10], 113% in experiment [14], 111% in [15] and 116% in experiment [16].
With `O=C(O)/C=C/c1cc(Br)c(Br)c(Br)c1Br`, the residual activity in experiment [1] worked out at 99%; in experiment [2] it was 84%; in [4], 71%; in experiment [12], 94%; in experiment [5], 22%; in experiment [6] it was 93%. The residual activity in experiment [7] was 72%; in experiment [13], 106%; in [8], 90%; in [20], 102%; in experiment [9], 102%; in [10], 64%. Moreover, the residual activity was determined as 124% in [14], 100% in [11], 97% in experiment [15] and 97% in experiment [16].
`N#C/C(=C1/Nc2ccccc2S1)c1ccnc(NCCc2cccnc2)n1`: the residual activity was 84% in [1]; 39% in [2]; 67% in [3]; 42% in experiment [4]; 96% in experiment [12]; 73% in [5]. Further, the residual activity came to 48% in [6]; 9% in experiment [7]; 112% in [17]; 68% in experiment [20]; 81% in experiment [15]; 84% in experiment [16].
In the case of `Nc1ncnc2c1cnn2-c1ccccc1`, the residual activity in experiment [1] is 79%; in experiment [2], 91%; in [3], 97%; in [4], 94%; in [12], 86%; in experiment [5], 84%. Besides, the residual activity in experiment [6] came to 83%; in experiment [7], 57%; in experiment [13], 95%; in experiment [8], 83%; in experiment [10], 86%; in [11], 23%. The residual activity in experiment [15] turned out to be 97%.
On to `O=C1NC(=O)c2c1c1c3ccccc3[nH]c1n1cncc21`, for which the residual activity in [1] came to 69%; in [2] it was 21%; in experiment [3], 42%; in experiment [4], 27%; in experiment [12], 11%; in experiment [5], 8%. The residual activity in [6] was found to be 33%; in experiment [7], 12%; in experiment [18], 99%; in experiment [19], 90%; in experiment [13], 82%; in [8] it was 79%. In addition, the residual activity in experiment [17] was 63%; in experiment [20], 48%; in [9], 53%; in experiment [10], 29%; in experiment [14], 82%; in experiment [11], 63%. In addition, the results for the residual activity in experiment [15] and in experiment [16] were 40% and 21%, respectively.
